Laboratory results published in the emibetuzumab library of Makowski et al. (2022).
This is one part of the list. No count for the full screen is at hand.

B1: VH:VL chains; a variant is named by its letters at X, in order (parent)
chain 1: QVQLVQSGAEVKKPGASVKVSCKASGYTFTDYXMHWVRQAPGQGLEWMGXVNPNXXXTTYNQKFEGRVTMTTDTSTSTAYMELRSLRSDDTAVYYCARXNXLDXWGQGTTVTVSS
chain 2: DIQMTQSPSSLSASVGDRVTITCSVSSSVSSIYLHWYQQKPGKAPKLLIYSTSNLASGVPSRFSGSGSGTDFTLTISSLQPEDFATYYCQVYSGYPLTFGGGTKVEIK

Variants of: B1
Assay: yeast display scFab, FACS + sequencing
Details: with MET
In short: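 Heavy-chain CDR mutant scFab yeast surface library, enriched by two magnetic rounds on HGFR-Fc-coated Protein A beads and then by FACS. Cells were labelled with 1 nM HGFR-Fc in PBSB with 1% milk and anti-Myc for 3 h at room temperature, and the top 50% antigen-positive cells were gated. Round-3 sorted and input populations were deep sequenced in two replicates. Antigen binding call: positive if a sequence occurred in both antigen-positive samples, negative if it occurred only in input.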

Variant | antigen binding call
DAKTDDGV | no binding
DKEGGDGY | no binding
AREKGSAA | no binding
YRARSSAA | binds
YREKGSAA | binds
YGGGGVAA | no binding
YTKRGSAA | no binding
YGATSSLA | no binding
YGAAGSAA | binds
YTGRGSAA | binds
AAEGGYAV | no binding
VKGASDWA | no binding
VTTKSDSA | no binding
VTTKSDGA | no binding
YREKGAAA | binds
YRARGSLA | binds
YTARGSAA | binds
YRARGSAA | binds
DTRGADAV | no binding
DEGAGDGF | no binding
YKTRGFGA | no binding
YKTRGSAA | binds
YRARSSLA | binds
FAARAFGV | no binding
SEEASDGA | no binding

Variant | antigen binding call
YRKGGFVA | no binding
YRAGGSVA | binds
YRAGGYVA | binds
YRAGGFVA | binds
YRAGGVVA | binds
YREGGFVA | no binding
DTGTGSSA | no binding
STTKSDGV | no binding
VAGTGDWA | no binding
FKGKGVGD | no binding
YKGKGALD | binds
YKGAGALD | no binding
FKGKGAGD | binds
YKGGGALD | binds
YKEEDSLD | no binding
YKKGGSLD | binds
DTTGSASD | no binding
VAGGDDWV | no binding
FKGKGALD | binds
YKGKGSLD | binds
FKGRGALA | binds
DAGEASAV | no binding
VRAGADAV | no binding
VRAGADSV | no binding
YAGEASAV | no binding

Variant | antigen binding call
SEARSSAD | no binding
YRARSSAD | binds
YRGAASAV | binds
YAEESSAD | no binding
YRAGSSAD | binds
YRAGASAV | binds
DAGTAFSS | no binding
VEREADWF | no binding
FREKDSAD | no binding
YRAKGSAD | binds
YREKDSAD | binds
YRAGASAD | binds
YRARGSAD | binds
YAEKDAGD | no binding
DTEEGDVA | no binding
DAKEGDAD | no binding
DTGEADAS | no binding
VAGKGVLD | no binding
VKGEAAWD | no binding
VRGKGAAD | binds
VRGKGAWD | binds
VRGKGAVD | binds
VEGKGAGD | no binding
VAGKGAGD | no binding
VKGKGAWD | binds

Variant | antigen binding call
YEKETVVA | no binding
YKGKGAWD | binds
YKGKSAWD | no binding
SEARSAGV | no binding
DRAGDAGV | no binding
SEARSSGV | no binding
YRARSASV | binds
YRARSSGV | binds
YRARSAGV | binds
STEGDAGA | no binding
DATRGAGY | no binding
YRKGDSLD | binds
ARKGSSGD | no binding
VRKGSSGD | binds
YRKGSSGD | binds
VEKGGSGD | no binding
YRKGDSGD | binds
VTGTGAAV | no binding
YRKGDAGD | binds
FRGRGYWV | binds
FRGRGYVA | binds
FAAGSYAV | no binding
FRGRGYAV | binds
FRGRGYVV | binds
VTGEDAVV | no binding

Variant | antigen binding call
SEEGTAGA | no binding
VRATGYWA | no binding
YRGRGYSV | binds
SRGRGYSV | no binding
YGGTSYSV | no binding
DRGRGDWV | no binding
FRGRGDWV | binds
YRGRGYWV | binds
YRGRGYWA | binds
FAGGGDWV | no binding
AKERGDGV | no binding
VETEGDAV | no binding
FRGRGAWV | binds
ARGRGAWV | no binding
FKGRGVWV | no binding
YRGRGVWV | binds
FKGRGAWV | binds
YGGRGDWV | no binding
VTGGGDGA | no binding
YRGGASAA | binds
VEGGGSSA | no binding
VRGGGSAA | binds
DAGGAAVA | no binding
YRGRGSAF | binds
YEGGADVA | no binding

Variant | antigen binding call
DAGGAAAA | no binding
YRGGAAAA | binds
VEGGGDAA | no binding
YRGGGSAA | binds
DTKAASSA | no binding
SEGGSAAY | no binding
DEGGTDGV | no binding
YEERTAAA | no binding
DEGGTAAA | no binding
YRGRTAAA | binds
VRGRSSAA | binds
YRGGTAAA | binds
VREGSSAA | no binding
YRAGGVGF | binds
YRGRGYGS | binds
YRGRGYVS | binds
YRTRDVGF | no binding
YRAGGYGF | binds
DKTGDDVF | no binding
SEKKDYSA | no binding
DGGGGYWF | no binding
YEGGGYSF | no binding
YRGRGYGA | binds
YTGGDDGF | no binding
YRGRGYGF | binds

Variant | antigen binding call
YRGGGYGF | no binding
DRGGGDGV | no binding
YRGGGDGF | binds
SETGADVA | no binding
YTGRGSLD | binds
YTGRGSGV | binds
YTGTSSLD | no binding
VTGTGSLD | no binding
DTGRGSGV | no binding
FTGRGAGV | no binding
DRAGDDSA | no binding
YRAGGASA | binds
YRARSASA | binds
YRARGASA | binds
YRAGGDSA | binds
VEGTGVGD | no binding
DAGKGAVY | no binding
STTGGDGV | no binding
FAKTDAGF chain 1 G108D | no binding
SGRGNAGD | no binding
FRTKGAAD | binds
YRAKGAAD | binds
FTAGGAAD | no binding
FRGEGAAD | binds
YRTKGAAD | binds

Variant | antigen binding call
YATKGFGD | no binding
FKGEGAAD | no binding
ATGGGYVA | no binding
YKRGAAGD | binds
YKRAAYGD | no binding
YRRGAAGD | binds
YTRGAASD | no binding
YKRGSAGD | binds
FEKGSDVA | no binding
VETEGDVY | no binding
FTGEDDVY | no binding
VEGGTAGS | no binding
YKGKGYVD | no binding
YKGKGAGS | binds
DKEGGSSS | no binding
YKGKGSVS | binds
DEGGGAGS | no binding
DAGGGSSS | no binding
YKGGGAGS | binds
YKGRSSSS | binds
YEKEDYLA chain 1 G108D | no binding
FAKEGDGD | no binding
YKGKGSGS | binds
YARGGAGA | no binding
YKGKGSGA | binds

Variant | antigen binding call
YTGTGSGA | no binding
YKGKGSSS | binds
VKAGGDGS | no binding
YKRGGAGS | binds
DTAESDLD | no binding
SEARSSWV | no binding
YKGKGAWS | binds
VKGRADGS | no binding
YKGRAAGS | binds
AKGRAAAS chain 1 D103N | no binding
DKEGGDAV | no binding
FEKEGDAA | no binding
YRARGSGV | binds
YTARDVGV | no binding
YTERGFGV | no binding
YRARGYGV | binds
YRARGVGV | binds
YRARGFGV | binds
